PubChem BioAssay AID2314 (National Center for Advancing Translational Sciences (NCATS), 2010)
Screen size: about 300,000 compounds; about 37,000 (12%) were called active. This is one part of a sample in which actives are shown more often than they occur. Values without a mark were called inactive. Rule as the data show it: active = max response mostly above about 13% (no sharp cut-off); inactive = mostly below about 14%.

assay: Cycloheximide Counterscreen for Small Molecule Inhibitors of Shiga Toxin; settings: cell reporter, cycloheximide protein synthesis inhibition counterscreen; hits give high values; also: read at 38.3 µM for the half of the compounds with a filed dose; 0% is about no effect

**Q.** With `COc1cc(NC(=O)Nc2ccc(C)cc2)cc([N+](=O)[O-])c1` as the compound, how does the max response read?
**A.** Its max response is 24%.

**Q.** Which max response does the source give for `CSCCNCc1cn(-c2ccc(F)cc2F)nc1-c1ccccc1C` here?
**A.** Its max response is -0.8%.

**Q.** With `O=C(NC1CCCCCCC1)c1cccs1` as the compound, how does the max response read?
**A.** The max response was 34% (active).

**Q.** With `CCOc1ccc2nc(N(CCN(C)C)C(=O)c3ccc4ccccc4c3)sc2c1` as the compound, how does the max response read?
**A.** The max response was 8.51%.

**Q.** For `Cc1ccc(CNC(=O)C(=O)c2cn(CC(=O)N3CCCC3)c3ccccc23)cc1`, which max response is on record?
**A.** The max response was 20.3% (active).

**Q.** With `O=c1c2ccccc2nnn1CSc1nnnn1-c1ccccc1` as the compound, how does the max response read?
**A.** The max response was 67.5% (active).

**Q.** With `NC1=NN(c2cccc(C(=O)O)c2)C(=O)C1` as the compound, how does the max response read?
**A.** Its max response is 131% (active).

**Q.** With `O=C(COC(=O)c1ccc(S(=O)(=O)Nc2ccccc2)cc1)NCC1CCCO1` (stereo not given) as the compound, how does the max response read?
**A.** Its max response is -1.31%.

**Q.** For `COc1ccccc1CN1CCN(Cc2cc(OC)c(OC)cc2OC)CC1`, which max response is on record?
**A.** Its max response is 3.57%.

**Q.** Which max response does the source give for `COc1ccc(NC(=S)NCC2CCN(c3ccc(OC)cc3)C2)cc1` (stereo not given) here?
**A.** Its max response is 1.9%.

**Q.** For `Cc1cccc(NC(=O)c2cc([N+](=O)[O-])ccc2N2CCN(C)CC2)c1`, which max response is on record?
**A.** The max response was -4.47%.

**Q.** With `Cn1c(COc2ccc(Cl)cc2)nc2ccccc2c1=O` as the compound, how does the max response read?
**A.** Its max response is 31.5%.

**Q.** With `Cc1ccc(-n2c(SCC(=O)Nc3ccc4c(c3)OCO4)nnc2-c2ccccn2)cc1` as the compound, how does the max response read?
**A.** Its max response is -4.03%.

**Q.** Which max response does the source give for `c1ccc(CN2CCC(N=C3NN=C(c4ccc5c(c4)OCCO5)CS3)CC2)cc1` here?
**A.** The max response was 32.2% (active).

**Q.** Which max response does the source give for `O=C(N/N=C/c1ccc(O)c2ccccc12)c1cccnc1` here?
**A.** Its max response is 15.4%.

**Q.** With `Cc1cc(OCCCN2CCN(Cc3ccccc3)CC2)ccc1[N+](=O)[O-]` as the compound, how does the max response read?
**A.** The max response was 2.14%.

**Q.** With `CC(C)N(Cc1nc(-c2ccc3c(c2)OCO3)no1)CC1CCC(=O)N1` (stereo not given) as the compound, how does the max response read?
**A.** The max response was 1.08%.

**Q.** Which max response does the source give for `CCN(CC)C(=O)CSc1nnc(-c2cnccn2)n1-c1ccc(C)cc1` here?
**A.** Its max response is 0.416%.

**Q.** For `CSCCC(NS(=O)(=O)c1ccc(C)cc1)C(=O)NCCc1c[nH]c2ccccc12` (stereo not given), which max response is on record?
**A.** The max response was -3.49%.

**Q.** With `COc1cccc(-c2nnc(SCCOc3ccc4c(C)cc(=O)oc4c3)o2)c1` as the compound, how does the max response read?
**A.** The max response was -1.4%.

**Q.** Which max response does the source give for `CC(C)(C)NC(=O)NC(=O)COC(=O)CCC1CCCCC1` here?
**A.** Its max response is -2.12%.

**Q.** With `CCOC(=O)c1cccc(NC(=O)CCc2nnc3ccc(N4CCOCC4)nn23)c1` as the compound, how does the max response read?
**A.** Its max response is 0.592%.

**Q.** Which max response does the source give for `O=c1c(-c2ccccc2Cl)c[nH]n1-c1ccccc1` here?
**A.** The max response was 8.14%.

**Q.** For `CSc1ncccc1C(=O)Nc1nc2ccc(F)cc2s1`, which max response is on record?
**A.** Its max response is 53.4% (active).

**Q.** For `NC(=O)C1CC(=O)N(c2ccc(OCC(=O)NCc3ccccc3)cc2)C1` (stereo not given), which max response is on record?
**A.** Its max response is -2.39%.

**Q.** For `Cc1ccc(C)c(OCCC(=O)OCC(=O)N2CCN(c3ccccc3)CC2)c1`, which max response is on record?
**A.** Its max response is -1.98%.

**Q.** Which max response does the source give for `Cc1ccc2cc(C)c(N3CCN(c4ccc(F)cc4)CC3)nc2c1` here?
**A.** The max response was 10.1%.

**Q.** For `CN(C)CCSc1nc(N)c2c3c(sc2n1)COC(C)(C)C3`, which max response is on record?
**A.** The max response was -2.73%.

**Q.** For `CN(C)c1nc(Nc2ccc(Cl)c(Cl)c2)nc(N(C)C)n1`, which max response is on record?
**A.** Its max response is 1.57%.

**Q.** With `O=C(COc1ccccc1)N1CCc2ccccc2C1` as the compound, how does the max response read?
**A.** The max response was 28.7% (active).

**Q.** With `Cc1cccnc1NC(=O)Cn1c(=O)oc2ccccc21` as the compound, how does the max response read?
**A.** Its max response is -0.475%.

**Q.** Which max response does the source give for `COc1cc(S(=O)(=O)N2CCN=C2c2ccccc2)ccc1Cl` here?
**A.** The max response was 3.04%.

**Q.** For `OC(CN=c1sc2ccccc2n1CC(O)COc1ccccc1)COc1ccccc1` (stereo not given), which max response is on record?
**A.** The max response was 0.416%.

**Q.** For `CN(C)S(=O)(=O)c1ccc(N2CCCC2)c(C(=O)Nc2cccc(F)c2)c1`, which max response is on record?
**A.** Its max response is -3.38%.

**Q.** With `CCOc1ccc2nc(NCCNC(=O)C(C)(C)C)c(C)cc2c1` as the compound, how does the max response read?
**A.** Its max response is 3.67%.

**Q.** Which max response does the source give for `Cc1nnc(-c2ccc(Oc3ccc(C)c(C)c3)c([N+](=O)[O-])c2)o1` here?
**A.** Its max response is 4.56%.

**Q.** For `COc1ccc(S(=O)(=O)NC(C)C(=O)NCc2ccncc2)cc1Cl` (stereo not given), which max response is on record?
**A.** Its max response is -5.01%.

**Q.** With `Cc1ccc(C)c(CN2CCC(CNC(=O)Nc3ccc(C)c(F)c3)CC2)c1` as the compound, how does the max response read?
**A.** The max response was 1.71%.

**Q.** For `CSCCC(NS(=O)(=O)c1ccc(C)cc1)C(=O)N1CCCC1` (stereo not given), which max response is on record?
**A.** Its max response is -0.967%.

**Q.** Which max response does the source give for `CCC(=O)N1c2ccc(S(=O)(=O)CCC(=O)N3CCN(c4ccccc4)CC3)cc2CC1C` (stereo not given) here?
**A.** The max response was -1.91%.

**Q.** Which max response does the source give for `COc1ccc(C(=O)CN(C(=O)c2ccc(Cl)cc2)N2C(=O)c3ccccc3C2=O)cc1` here?
**A.** The max response was -2.08%.

**Q.** With `CCC1=Nc2cc(C(=O)NCCN3CCCC3)ccc2Sc2ccc(C)cc21` as the compound, how does the max response read?
**A.** The max response was 14.2%.

**Q.** With `Cc1ccc(CS(=O)(=O)CCC(=O)NCc2ccc(F)cc2)cc1` as the compound, how does the max response read?
**A.** The max response was -2.44%.

**Q.** Which max response does the source give for `COc1cc(OC)c(NS(=O)(=O)c2cn(C)cn2)cc1Cl` here?
**A.** Its max response is -0.545%.

**Q.** With `Cc1cccc(N(C)C(=O)c2cc3c(=O)[nH]c4ccc(C)cc4c3s2)c1` as the compound, how does the max response read?
**A.** The max response was -2.49%.

**Q.** For `COCCCNCCOCCOc1ccc(Cl)cc1Br`, which max response is on record?
**A.** The max response was -3.84%.

**Q.** With `CCC1SC2=NCCN2C1(O)c1ccc(Cl)cc1` (stereo not given) as the compound, how does the max response read?
**A.** Its max response is -0.782%.

**Q.** For `COc1ccc2oc(C(=O)NCc3ccco3)c(C)c2c1`, which max response is on record?
**A.** Its max response is 31.4% (active).

**Q.** For `N#Cc1c(NC(=O)C2CC(Cl)=CCC2C(=O)O)sc2c1CCCCC2` (stereo not given), which max response is on record?
**A.** The max response was -1.59%.

**Q.** Which max response does the source give for `O=C(NC1CC1)C(Cc1ccccc1)NS(=O)(=O)c1ccccc1F` (stereo not given) here?
**A.** Its max response is -2.2%.

**Q.** Which max response does the source give for `Nn1c(SCc2ccccc2)nnc1C1CCCCC1` here?
**A.** Its max response is 38.2% (active).

**Q.** Which max response does the source give for `COc1ccc(C(CC(=O)Nc2ccc(C)cc2)NC(=O)C(F)(F)F)cc1` (stereo not given) here?
**A.** The max response was 12.7% (active).

**Q.** With `CC(=O)[O][Sn]([c]1ccccc1)([c]1ccccc1)[c]1ccccc1` as the compound, how does the max response read?
**A.** Its max response is -16.7%.

**Q.** Which max response does the source give for `CCc1ccc(OCC2c3cc(OC)c(OC)cc3CCN2C(C)=O)cc1` (stereo not given) here?
**A.** Its max response is -2.66%.

**Q.** With `O=C1c2ccccc2C(=O)C1c1ccccc1F` as the compound, how does the max response read?
**A.** Its max response is -5.87%.

**Q.** For `COc1cccc(NC(=O)N2CCC(NC(=O)C(Cc3cccc(C)c3)NC(C)=O)CC2)c1` (stereo not given), which max response is on record?
**A.** Its max response is -0.694%.

**Q.** With `COc1ccc2nc(/N=C(\N)NC(=O)Nc3ccccc3)nc(C)c2c1` as the compound, how does the max response read?
**A.** Its max response is 21.4% (active).

**Q.** Which max response does the source give for `O=C(CSc1nc2ccccc2[nH]1)Nc1nc(-c2ccccc2)c(-c2ccccc2)o1` here?
**A.** Its max response is 0.677%.

**Q.** Which max response does the source give for `COCC(=O)Nc1ccc(Br)cc1` here?
**A.** Its max response is -0.947%.

**Q.** For `CCc1ccc(NC(=O)CCNS(=O)(=O)c2cccs2)cc1`, which max response is on record?
**A.** The max response was 21.6% (active).
